According to the supplement of paper PMC6522484:
Where a name gives a salt, the structure may show the parent alone. ± gives the standard deviation of the averaged measurements.

Legend:
DLD1 [1] = test: cell viability (CellTiter-Glo) relative to plate median (fraction of plate median); higher = more viable cells; details: 10 µM, treatment time 24 h
Outline: (§1)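 Colorectal cancer cell lines stably transduced with lentiviral TCF/Wnt firefly luciferase reporters (7TFP or TCF4/Wnt) were seeded in 384-well plates. 24 h later they received kinase inhibitor library compounds at a final 10 µM for 24 h. Parallel plates were read for firefly luciferase or CellTiterGlo luminescence on a Tecan F500 reader. Each well's signal was normalised to the plate median (webcellHTS2, additive, no log transformation), and the mean of two independent replicates is reported.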

HCT116 [2] = test: as above; details: 10 µM; treatment time 24 h; reporter: TCF4/Wnt
Outline: as §1

SW480 [3] = test: as above; details: 10 µM; treatment time 24 h; reporter: 7TFP
Outline: as §1

DLD1 [4] = test: TCF/Wnt firefly luciferase reporter signal relative to plate median (fraction of plate median); higher = higher Wnt reporter signal; details: 10 µM, treatment time 24 h
Outline: as §1

HCT116 [5] = test: as above; details: 10 µM; treatment time 24 h; reporter: TCF4/Wnt
Outline: as §1

SW480 [6] = test: as above; details: 10 µM; treatment time 24 h; reporter: 7TFP
Outline: as §1

COc1cccc2cc(-c3nc([C@H]4CC[C@H](C(=O)O)CC4)n4ncnc(N)c34)[nH]c12
cell viability (DLD1 [1]; reporter: 7TFP): 1.03 ± 0.093
cell viability (DLD1 [1]; reporter: TCF4/Wnt): 1.02 ± 0.056
cell viability (HCT116 [2]): 0.816 ± 0.0042
cell viability (SW480 [3]): 1.19 ± 0.11
TCF/Wnt firefly luciferase reporter signal (DLD1 [4]; reporter: 7TFP): 0.442 ± 0.061
TCF/Wnt firefly luciferase reporter signal (DLD1 [4]; reporter: TCF4/Wnt): 0.449 ± 0.098
TCF/Wnt firefly luciferase reporter signal (HCT116 [5]): 0.6105 ± 0.00071
TCF/Wnt firefly luciferase reporter signal (SW480 [6]): 0.83 ± 0.069

COc1cc(Nc2ncc(F)c(Nc3ccc4c(n3)NC(=O)C(C)(C)O4)n2)cc(OC)c1OC [R406(free base)]
cell viability (DLD1 [1]; reporter: 7TFP): 1.2 ± 0.18
cell viability (DLD1 [1]; reporter: TCF4/Wnt): 0.99 ± 0.085
cell viability (HCT116 [2]): 1.2 ± 0.05
cell viability (SW480 [3]): 0.968 ± 0.037
TCF/Wnt firefly luciferase reporter signal (DLD1 [4]; reporter: 7TFP): 1.26 ± 0.028
TCF/Wnt firefly luciferase reporter signal (DLD1 [4]; reporter: TCF4/Wnt): 1.16 ± 0.13
TCF/Wnt firefly luciferase reporter signal (HCT116 [5]): 1.38 ± 0.37
TCF/Wnt firefly luciferase reporter signal (SW480 [6]): 1.29 ± 0.042

O=C1NC(=O)C(=Cc2ccc(-c3ccc(F)cc3)o2)S1 (stereo in doubt)
cell viability (DLD1 [1]; reporter: 7TFP): 1.08 ± 0.11
cell viability (DLD1 [1]; reporter: TCF4/Wnt): 1.11 ± 0.064
cell viability (HCT116 [2]): 1.09 ± 0.11
cell viability (SW480 [3]): 0.937 ± 0.1
TCF/Wnt firefly luciferase reporter signal (DLD1 [4]; reporter: 7TFP): 1.25 ± 0.021
TCF/Wnt firefly luciferase reporter signal (DLD1 [4]; reporter: TCF4/Wnt): 1.55 ± 0.16
TCF/Wnt firefly luciferase reporter signal (HCT116 [5]): 1.29 ± 0.38
TCF/Wnt firefly luciferase reporter signal (SW480 [6]): 1.1 ± 0.13

NC(=O)c1ccc(N(C(N)=O)c2c(F)cccc2F)nc1-c1ccc(F)cc1F
cell viability (DLD1 [1]; reporter: 7TFP): 0.966 ± 0.016
cell viability (DLD1 [1]; reporter: TCF4/Wnt): 1.045 ± 0.0071
cell viability (HCT116 [2]): 1.13 ± 0.085
cell viability (SW480 [3]): 0.91 ± 0.025
TCF/Wnt firefly luciferase reporter signal (DLD1 [4]; reporter: 7TFP): 0.904 ± 0.019
TCF/Wnt firefly luciferase reporter signal (DLD1 [4]; reporter: TCF4/Wnt): 0.756 ± 0.0014
TCF/Wnt firefly luciferase reporter signal (HCT116 [5]): 0.921 ± 0.071
TCF/Wnt firefly luciferase reporter signal (SW480 [6]): 0.752 ± 0.08

C#Cc1cccc(Nc2ncnc3cc(OCCOC)c(OCCOC)cc23)c1 [Erlotinib HCl]
cell viability (DLD1 [1]; reporter: 7TFP): 1.035 ± 0.0071
cell viability (DLD1 [1]; reporter: TCF4/Wnt): 0.934 ± 0.034
cell viability (HCT116 [2]): 1.14 ± 0.078
cell viability (SW480 [3]): 1 ± 0.013
TCF/Wnt firefly luciferase reporter signal (DLD1 [4]; reporter: 7TFP): 0.888 ± 0.023
TCF/Wnt firefly luciferase reporter signal (DLD1 [4]; reporter: TCF4/Wnt): 0.73 ± 0.0057
TCF/Wnt firefly luciferase reporter signal (HCT116 [5]): 0.729 ± 0.4
TCF/Wnt firefly luciferase reporter signal (SW480 [6]): 0.868 ± 0.3

NC(=O)Nc1sc(-c2ccc(F)cc2)cc1C(N)=O
cell viability (DLD1 [1]; reporter: 7TFP): 0.951 ± 0.033
cell viability (DLD1 [1]; reporter: TCF4/Wnt): 0.93 ± 0.075
cell viability (HCT116 [2]): 1.1 ± 0.085
cell viability (SW480 [3]): 1.1 ± 0.014
TCF/Wnt firefly luciferase reporter signal (DLD1 [4]; reporter: 7TFP): 0.669 ± 0.03
TCF/Wnt firefly luciferase reporter signal (DLD1 [4]; reporter: TCF4/Wnt): 1.16 ± 0.18
TCF/Wnt firefly luciferase reporter signal (HCT116 [5]): 1.39 ± 0.2
TCF/Wnt firefly luciferase reporter signal (SW480 [6]): 1.38 ± 0.057

N#Cc1c(O)c2c(-c3ccc(-c4ccccc4O)cc3)csc2[nH]c1=O
cell viability (DLD1 [1]; reporter: 7TFP): 1.13 ± 0.014
cell viability (DLD1 [1]; reporter: TCF4/Wnt): 1.13 ± 0.071
cell viability (HCT116 [2]): 1.25
cell viability (SW480 [3]): 0.922 ± 0.052
TCF/Wnt firefly luciferase reporter signal (DLD1 [4]; reporter: 7TFP): 1.03 ± 0.014
TCF/Wnt firefly luciferase reporter signal (DLD1 [4]; reporter: TCF4/Wnt): 0.96 ± 0.2
TCF/Wnt firefly luciferase reporter signal (HCT116 [5]): 1.08 ± 0.064
TCF/Wnt firefly luciferase reporter signal (SW480 [6]): 0.976 ± 0.16

CN1CCN(c2nc(C3=C(c4c[nH]c5ccccc45)C(=O)NC3=O)c3ccccc3n2)CC1 [Sotrastaurin (AEB071)]
cell viability (DLD1 [1]; reporter: 7TFP): 1.08 ± 0.092
cell viability (DLD1 [1]; reporter: TCF4/Wnt): 1.045 ± 0.0071
cell viability (HCT116 [2]): 1.03 ± 0.13
cell viability (SW480 [3]): 0.914 ± 0.1
TCF/Wnt firefly luciferase reporter signal (DLD1 [4]; reporter: 7TFP): 1.54 ± 0.05
TCF/Wnt firefly luciferase reporter signal (DLD1 [4]; reporter: TCF4/Wnt): 1.52 ± 0.28
TCF/Wnt firefly luciferase reporter signal (HCT116 [5]): 1.33 ± 0.83
TCF/Wnt firefly luciferase reporter signal (SW480 [6]): 0.983 ± 0.63

O=C(O)c1ccc2c(c1)nc(Nc1cccc(Cl)c1)c1ccncc12 [cx-4945 (Silmitasertib)]
cell viability (DLD1 [1]; reporter: 7TFP): 1 ± 0.057
cell viability (DLD1 [1]; reporter: TCF4/Wnt): 0.955 ± 0.079
cell viability (HCT116 [2]): 0.839 ± 0.042
cell viability (SW480 [3]): 1 ± 0.092
TCF/Wnt firefly luciferase reporter signal (DLD1 [4]; reporter: 7TFP): 0.508 ± 0.15
TCF/Wnt firefly luciferase reporter signal (DLD1 [4]; reporter: TCF4/Wnt): 0.651 ± 0.2
TCF/Wnt firefly luciferase reporter signal (HCT116 [5]): 0.627 ± 0.36
TCF/Wnt firefly luciferase reporter signal (SW480 [6]): 0.612 ± 0.1

Cc1ccc(NC(=O)c2cccc(C(C)(C)C#N)c2)cc1Nc1ccc2ncn(C)c(=O)c2c1
cell viability (DLD1 [1]; reporter: 7TFP): 1.21 ± 0.05
cell viability (DLD1 [1]; reporter: TCF4/Wnt): 1.08
cell viability (HCT116 [2]): 0.955 ± 0.044
cell viability (SW480 [3]): 1.18 ± 0.028
TCF/Wnt firefly luciferase reporter signal (DLD1 [4]; reporter: 7TFP): 1.04 ± 0.33
TCF/Wnt firefly luciferase reporter signal (DLD1 [4]; reporter: TCF4/Wnt): 0.843 ± 0.048
TCF/Wnt firefly luciferase reporter signal (HCT116 [5]): 1.2 ± 0.3
TCF/Wnt firefly luciferase reporter signal (SW480 [6]): 1.43 ± 0.12

NCC(=O)Nc1ccc(-n2nc(C(F)(F)F)cc2-c2ccc3c(ccc4ccccc43)c2)cc1
cell viability (DLD1 [1]; reporter: 7TFP): 0.883 ± 0.098
cell viability (DLD1 [1]; reporter: TCF4/Wnt): 0.998 ± 0.14
cell viability (HCT116 [2]): 0.833 ± 0.13
cell viability (SW480 [3]): 0.678 ± 0.46
TCF/Wnt firefly luciferase reporter signal (DLD1 [4]; reporter: 7TFP): 1.09 ± 0.085
TCF/Wnt firefly luciferase reporter signal (DLD1 [4]; reporter: TCF4/Wnt): 1.31 ± 0.34
TCF/Wnt firefly luciferase reporter signal (HCT116 [5]): 0.606 ± 0.18
TCF/Wnt firefly luciferase reporter signal (SW480 [6]): 1.3 ± 0.057
